“And” between values parts separate entries of the source, which are not always exact repeats. Equal entries are not always repeated. Out of some 270,000 compounds screened, about 5,800 (2.1%) were called active. A call without a number means that no potency is given here. About 16% were inconclusive and are not listed. Calls follow the shape of the dose curve; as a rule, active = well fitted inhibition curve with a large enough effect; inconclusive = small, poorly fitted or top-dose-only effect; inactive = flat fitted curve, though single readings scatter. Many of the other results were omitted from the sample, so actives are more common in it than they were.
Potency is read from the fitted curve at half-maximal effect.

Microtubule-associated protein tau (Homo sapiens), sequence (P10636 561-689 P618L limits assumed): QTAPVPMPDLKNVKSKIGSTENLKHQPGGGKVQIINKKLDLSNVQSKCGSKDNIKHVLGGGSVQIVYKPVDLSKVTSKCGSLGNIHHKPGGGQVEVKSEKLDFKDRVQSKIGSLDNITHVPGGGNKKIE

The target in the assay is Microtubule-associated protein tau (Homo sapiens) (UniProt P10636). Description: qHTS for Inhibitors of Tau Fibril Formation, Thioflavin T Binding. Also: nearly all actives have a fitted effect of over 55% in size. The note with it: recombinant tau K18 P301L, heparin-induced fibrillization, ThT fluorescence; series mostly up to 57.4 µM. An outline of the steps:
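Using a mix of unlabeled (15 uM) and Alexa 594-labeled (0.24 uM) tau K18 P301L, heparin-triggered fibrillization over 6 hr at 37 C was scored by ThT fluorescence.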
In general terms: qHTS replaces the single test concentration by a dilution series.
On to `CC(=O)Nc1ccc(-c2csc(NC=C3C(=O)OC(C)(C)OC3=O)n2)cc1`, for which the Potency entry was “inactive”. Take `COc1cccc(N2CCN(S(=O)(=O)c3ccc4c(c3)CCCN4C(C)=O)CC2)c1`: the Potency result is “inactive”. As for `CC(C)CC(=O)NCC(c1ccc2c(c1)OCO2)N1CCN(c2ccc(F)cc2)CC1` (stereo not drawn), the Potency entry is “inactive”.

Take `COc1ccc(N(C(=O)c2cccnc2)S(=O)(=O)c2ccc3c(c2)n(C)c(=O)n3C)cc1`: the Potency result was “inactive”. In the case of `Cc1nc2cc(NC(=O)CSc3nc4c(C)cccc4cc3C#N)ccc2s1`, the Potency result is “inactive”. With `COc1cccc(C(=O)Nc2ccc(-c3cc(C(F)(F)F)nn3-c3ccccc3)cc2)c1`, the Potency entry was “inactive”. For the compound `CN(C)c1nc(=Nc2cccc(Cl)c2)ss1`, the Potency is 25.1 µM (active). On to `Cc1ccc(CCNC(=O)c2nnc(Cc3cccc(F)c3)o2)cc1`, for which the Potency entry was “inactive”. Take `CC(CC(=O)N1CCN(c2ccccc2)CC1)c1ccccc1` (stereo not drawn): the Potency entry was “inactive”. As for `CCCN(CCC)C(=O)C1CCCN(c2ncnc3c2nc2n3CCCCC2)C1` (stereo not drawn), the entry is “inactive”. For the compound `Cc1ccc(N(CC(=O)NCc2ccc(Cl)cc2)S(=O)(=O)N(C)C)cc1`, the Potency entry was “inactive”. Consider `COc1cc(NC(=O)c2cc(C3CC3)nc3c2c(C)nn3-c2ccccc2)cc(OC)c1`, for which the Potency entry was “inactive”. As for `COC(=O)c1ccc(C(=O)OC)c(NC(=S)N2CCCCC2)c1`, the entry is “inactive”. As for `Cc1c(CNC(C)c2ccccc2)c(C(=O)O)c(C)n1Cc1c(F)cccc1Cl` (stereo not drawn), the entry is “inactive”. Take `COc1ccc(OC)c(NC(=O)CSC2=Nc3ccccc3C3=NC(CC(=O)NCCc4ccccc4)C(=O)N23)c1` (stereo not drawn): the Potency result was “inactive”. Regarding `O=C(NC(Cc1c[nH]c2ccccc12)C(=O)N/N=C/c1ccc(Br)cc1)c1cccs1` (stereo not drawn), the Potency result is “inactive”. Consider `CCOC(=O)CSC1=Nc2ccccc2C2=NC(CCC(=O)NCc3ccc(F)cc3)C(=O)N12` (stereo not drawn), for which the Potency result was “inactive”.

Consider `CC(=O)c1ccc(NC(=O)c2nc(-c3ccc(C)cc3)n3c2CCCCC3)cc1`, for which the Potency result is “inactive”. In the case of `COc1ccc(CCNc2ncnc3onc(-c4ccc(Cl)cc4)c23)c(OC)c1`, the Potency entry was “inactive”. As to `COc1ccc(/C=C/C(=O)c2ccc(OC)cc2O)cc1`, the Potency is 5.01 µM (active). In the case of `Cc1ccc(Cl)cc1NC(=O)CCC(=O)N1CC(C)Sc2ccccc21` (stereo not drawn), the Potency entry was “inactive”. As for `Cc1ccc(NS(=O)(=O)c2ccc(N/N=C/c3ccccc3OCC(=O)O)c([N+](=O)[O-])c2)c(C)c1`, the Potency is 12.6 µM (active). Regarding `Cc1cccc(Oc2c([N+](=O)[O-])c(=O)n(C)c3ccccc23)c1`, the Potency is 14.1 µM (active). As for `CCc1cnc2c(c1SCC(=O)N1CCC(C)CC1)c(=O)n(C)c(=O)n2C`, the entry is “inactive”; as for `Cc1cccc(-n2c(C)cc(/C=N\NC(=O)c3cccs3)c2C)c1`, “inactive”. In the case of `CCCN(C(=O)Cn1ncc2c([nH]c3ccc(C)cc32)c1=O)c1ccccc1C`, the Potency result is “inactive”. Turning to `COc1ccc(CNC(=O)CSc2n[nH]c(-c3ccc(F)cc3)n2)cc1`, the Potency entry was “inactive”. With `O=C(O)c1ccccc1C(=O)Nc1ccccc1[N+](=O)[O-]`, the Potency entry is “inactive”. As for `Cc1cc(C)c(/C=C2\C(=O)Nc3ccccc32)[nH]1`, the figure is 3.16 µM (active). Turning to `C(=N\Nc1ccc2ccccc2n1)/c1ccc2c(c1)OCO2`, the Potency was 10 µM (active). As for `COc1ccc(NC(=O)CSc2nc3ccccc3n2CC(=O)N2CCCCC2C)cc1` (stereo not drawn), the entry is “inactive”. `O=C(Nc1cnccn1)c1cccnc1`: the Potency entry was “inactive”.

`CCc1nc2cccnc2n1-c1ccc(CC(=O)Nc2c(C)cccc2C)cc1`: the Potency entry was “inactive”. For the compound `Cc1nc2c(-c3ccccc3)c(C)nn2c(C)c1CCC(=O)NCCc1ccccc1`, the Potency entry is “inactive”. Regarding `Cc1nnc(SCc2cc(=O)c3cc(F)ccc3[nH]2)n1C`, the Potency result is “inactive”. Regarding `Cc1cccc(-c2nc(SCC(=O)Nc3cc(C)on3)c3c(=O)n(C)c(=O)n(C)c3n2)c1`, the Potency entry was “inactive”. With `COc1c(O)ccc2c1CN1CCc3cc4c(cc3C1C2)OCO4` (stereo not drawn), the Potency is 22.4 µM (active). Consider `CCOc1ccc(OCC)c(NC(=O)c2cc(C)nc3c2c(C)nn3-c2cccc(Cl)c2C)c1`, for which the Potency entry was “inactive”. For `O=c1cc(-c2ccccc2)nc(N2CCCCC2)[nH]1`, the Potency entry is “inactive”. As for `Cc1ccnc(-n2sc3ccccc3c2=O)n1`, the figure is 14.1 µM (active); as for `CC1=C/C(=N\S(=O)(=O)c2ccccc2)C(C(C)C)=CC1=O`, “inactive”. As to `O=C(Cn1c[n+](CC(=O)c2ccc([N+](=O)[O-])cc2)cn1)c1ccc([N+](=O)[O-])cc1`, the Potency was 12.6 µM (active) and 20 µM (active). As to `Cc1cc(C)cc(NC(=O)Cn2nc(N3CCN(c4ccccc4)CC3)ccc2=O)c1`, the Potency result was “inactive”. With `COc1cc(/C=N/NC(=O)c2ccccc2)ccc1OS(=O)(=O)c1ccccc1` the entry was “inactive”; with `Cc1ccc2sc(N(Cc3cccnc3)C(=O)C3COc4ccccc4O3)nc2c1C` (stereo not drawn), “inactive”. For the compound `O=C(CN1C(=O)CCn2nc(-c3ccccc3)cc21)NCc1ccccc1`, the Potency result was “inactive”.

Consider `Cc1ccc2c(=O)c(C(=O)c3ccc(F)cc3)cn(CC(=O)NC3CCCCC3)c2n1`, for which the Potency result is “inactive”. For `CC/C(=N/Nc1ccccc1)c1cnnc(SC)n1`, the Potency is 7.08 µM (active). `O=C(NC1CCCCC1)c1cc([N+](=O)[O-])ccc1N1CCOCC1`: the Potency entry was “inactive”. Turning to `O=C(CCl)NNc1cccc(Cl)n1`, the Potency is 14.1 µM (active). With `CCOc1ccc(OCC)c(NC(=O)CN(c2ccc(C)cc2)S(=O)(=O)c2c(C)n[nH]c2C)c1` the entry was “inactive”. As to `COc1ccc(/C(O)=C2/C(=O)C(=O)N(c3nc(C)c(C)s3)C2c2ccco2)cc1` (stereo not drawn), the Potency entry was “inactive”.

For the compound `COC(=O)c1[nH]c2ccccc2c1NS(=O)(=O)c1ccc(OC)cc1OC`, the Potency entry was “inactive”. On to `CCOC(=O)c1c(NC(=O)c2cccs2)sc(C)c1C`, for which the Potency result is “inactive”. Take `Cc1ccc(-c2nnc(SCc3ccccc3C)o2)cc1`: the Potency entry is “inactive”. For the compound `CCCCN(CC)CCCNC(=O)Cn1ncc2c([nH]c3ccc(C)cc32)c1=O`, the Potency entry is “inactive”. With `COc1ccc(N=Cc2c(O)[nH]c3ccccc23)cc1OC` the figure was 14.1 µM (active); with `COc1ccc(C(=O)Nc2nc(-c3ccc(S(=O)(=O)N4CCOCC4)cc3)cs2)cc1`, “inactive”.

For `Cc1ccc(C(=O)NC(=S)Nc2ccccc2C)cc1`, the Potency result is “inactive”. With `Cc1cc(-c2ccc(/C=N/n3cnnc3)o2)c([N+](=O)[O-])cc1C`, the Potency entry is “inactive”. As for `CN(C)S(=O)(=O)c1cccc(C(=O)Nc2cccnc2)c1`, the Potency entry is “inactive”. On to `CCOC(=O)c1cnc2c(C)cc(C)cc2c1Nc1ccc(N2CCOCC2)cc1`, for which the Potency is 11.2 µM (active). `Cc1ccc(-n2c(SCC(=O)c3ccccc3)nc3c([nH]c4ccccc43)c2=O)cc1`: the Potency result was “inactive”.

(Values after PubChem BioAssay AID1460 (National Center for Advancing Translational Sciences (NCATS), 2008).)
